Source: PubChem BioAssay (several laboratories)
ABHD5-PLIN5 inh: ABHD5-PLIN5 interaction inhibitors, primary screen, cell lysate, split luciferase complementation, luminescence. 360,000 tested, 0.78% active. Perilipin-5 (Homo sapiens) + 1-acylglycerol-3-phosphate O-acyltransferase ABHD5 (Homo …. inhibition, % at 4 µM. Split G. princeps luciferase complementation, 4 h;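 active = inhibition above the mean inhibition across every tested compound plus 3 SD, cut at about 22% in these data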;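 note: 0% = DMSO only wells and the 100% control is not disclosed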
TLR4 MyD88 comp: inhibitors of TLR4-MyD88 association in cells, primary screen, cell-based, HeLa CL3-4, BLA complementation, FRET ratio. HeLa CL3-4 TLR4/MyD88 BLA complementation. inhibition, % at 8.4 µM. Toll-like receptor 4 (Homo sapiens) + Myeloid differentiation primary response protein …. 200,000 tested, 0.18% active; in the data active = inhibition above about 25%;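 note: 0% = vehicle and 100% = reference inhibitor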
m5-HT2A agonist: mouse Htr2a agonists via beta-arrestin recruitment, primary screen, cell-based, luminescence; 5-hydroxytryptamine receptor 2A (Mus musculus), P35363; CHO-K1 mHTR2A beta-arrestin complementation; percent of 30 µM serotonin response; activation, % at 7.6 µM; 360,000 tested, 0.66% active; AID 624169, 2012;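 active = activation above a run cutoff, the mean activation of all tested compounds plus 3 SD, cut at about 14% in these data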;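 note: 0% = plate median of compound wells and 100% = 30 µM serotonin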
NOD2-RIPK2 inh: NOD2-RIPK2 binding disruptors in cells, primary screen, fluorescence, CHO cells, BLA complementation; CCF4 ratio; 360,000 tested, 0.38% active; inhibition, % at 4.98 µM; Receptor-interacting serine/threonine-protein kinase 2 (Homo sapiens), O43353; in the data active = inhibition above about 21%;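 note: 0% = vehicle only and 100% = reference blocker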
CRFR2-BP antag: antagonists of CRF-BP/CRF-R2 complex, primary screen, cell-based, HEK293, calcium dye fluorescence, uHTS | CRF-induced calcium fluorescence | inhibition, % at 11.8 µM | 350,000 tested, 0.59% active | AID 588475, 2011;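 active = inhibition of the ligand-induced calcium signal above about 50% at the single tested concentration, limit read from the data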
TLR9-MyD88 inh: inhibitors of TLR9-MyD88 association in cells, primary screen, cell-based, CHO, BLA complementation, fluorescence. Toll-like receptor 9 (Homo sapiens) + Myeloid differentiation primary response protein …. CCF4 FRET ratio. inhibition, % at 4.98 µM. 340,000 tested, 0.21% active;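 active = inhibition above the mean over all tested compounds plus 3 SD, cut at about 21% in these data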;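 note: 0% = DMSO only wells and 100% = clavulanate BLA inhibitor control wells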
ABHD5 PLIN5 conf: ABHD5-PLIN5 interaction inhibitors, confirmation, biochemical, luminescence | AID 651612, 2012 | 2,200 tested, 67% active | inhibition, % at 4 µM | shares compounds with ABHD5-PLIN5 inh; in the data active = inhibition above about 23%;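 note: 0% = DMSO vehicle wells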
HNF4 counter: HNF4 dimerization inhibitors, counter-screen for ABHD5-PLIN5 interaction inhibitor project, biochemical, split-luciferase complementation, luminescence. AID 651674, 2012. inhibition, % at 4 µM. shares compounds with ABHD5-PLIN5 inh. 2,200 tested, 77% active;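 active = mean inhibition across replicate wells exceeding the computed hit threshold, cut at about 13% in these data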;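 note: light from luciferase halves that rejoin when HNF4 fusion proteins dimerize; 0% = DMSO only wells and the 100% control is not given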
Target sequence (P41235 whole entry, looked up, the tested form may be a part): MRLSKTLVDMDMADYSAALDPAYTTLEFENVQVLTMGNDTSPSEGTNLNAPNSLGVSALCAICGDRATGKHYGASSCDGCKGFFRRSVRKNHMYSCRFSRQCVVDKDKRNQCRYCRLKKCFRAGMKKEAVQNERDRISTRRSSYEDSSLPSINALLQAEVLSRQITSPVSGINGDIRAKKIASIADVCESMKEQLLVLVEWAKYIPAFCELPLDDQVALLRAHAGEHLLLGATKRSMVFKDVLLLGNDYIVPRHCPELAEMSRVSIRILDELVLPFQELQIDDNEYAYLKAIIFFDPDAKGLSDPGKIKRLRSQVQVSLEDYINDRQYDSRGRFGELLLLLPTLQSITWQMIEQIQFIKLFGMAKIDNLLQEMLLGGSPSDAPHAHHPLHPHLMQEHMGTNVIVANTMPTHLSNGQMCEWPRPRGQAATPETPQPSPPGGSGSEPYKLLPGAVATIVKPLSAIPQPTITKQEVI
* hit, by the source's call; i = inactive; . = no result given. Only some compounds are listed: those with a hit (about 2.4% of all), similar ones and a draw of the others.

SMILES	ABHD5-PLIN5 inh	TLR4 MyD88 comp	m5-HT2A agonist	NOD2-RIPK2 inh	CRFR2-BP antag	TLR9-MyD88 inh	ABHD5 PLIN5 conf	HNF4 counter
Cc1cc(C)nc(N2N=C(C(C)(C)C)CC2=O)n1	37.5*	9.0	-2.1	-2.0	2.0	3.0	6.7	26.3*
O=C(O)CCS(=O)(=O)c1nc(-c2cccs2)cc(C(F)(F)F)n1	27.6*	2.9	0.0	-8.4	7.2	-2.4	58.7*	66.2*
Cn1c(=O)c(NCCO)c2c3c(cccc31)C(=O)c1ccccc1-2	6.8	2.1	2.7	5.5	i	3.4	.	.
CC1(C(=O)Nc2ccc3[nH]ncc3c2)CCN1C(=O)C1(c2ccccc2)CC1 (stereo not given)	-0.6	.	0.1	0.8	.	.	.	.
Cc1ccc(-c2nc(C)sc2CC(=O)NCc2ccco2)cc1	27.5*	-9.4	3.8	-5.0	28.9	-6.1	26.8*	32.6*
Cc1ccc(NC(=O)CC2S/C(=N/N=C/c3c[nH]c4ccccc34)NC2=O)cc1 (stereo not given)	25.8*	7.9	0.6	-4.9	-19.9	-6.7	16.4	14.0*
O=C(O)c1cc([N+](=O)[O-])c(Sc2nc3ccccc3[nH]2)c([N+](=O)[O-])c1	34.9*	.	1.6	11.1	-5.7	-11.3	52.8*	54.2*
COc1ccc(C(CCN(Cc2ccc(OC)c(OC)c2)C(C)=O)c2ccccc2)cc1 (stereo not given)	5.1	7.3	4.3	7.4	22.9	-3.0	.	.
COC(=O)[C@]12CCCCC=C1N(CCC1=CCCCC1)C(=O)[C@H](CC(=O)N1CCN(C(=O)c3ccco3)CC1)C2	0.0	.	-2.3	-9.0	.	.	.	.
CC(=O)N(c1ccc2oc(=O)sc2c1)S(=O)(=O)c1cccc2cccnc12	24.8*	.	2.7	-0.8	-5.5	0.4	-39.1	-7.6
CC(C)C[C@H]1CN([C@@H](Cc2ccc(O)cc2)CN2CCCC2CN2C(=S)NC[C@@H]2Cc2ccccc2)C(=S)N1CC1CCCCC1 (stereo not given in full)	-5.0	.	-1.5	0.3	.	.	.	.
O=C(CSc1nnc(-c2cccnc2)n1Cc1ccco1)c1ccc2ccccc2c1	65.2*	1.3	-2.5	-10.2	-5.7	0.9	53.1*	75.9*
Cc1ccc(C(NC(=O)C2CCN(Cc3ccc(Oc4ccccc4)cc3)CC2)c2ccccn2)cc1 (stereo not given)	2.8	.	-7.1	3.1	.	.	.	.
Cc1ccc(-c2cc3c(nn2)-c2ccccc2C3=O)cc1	-3.4	.	-10.4	0.1	-4.5	0.2	.	.
COc1cc(-c2cc(C(=O)Nc3ccc(N4CCOCC4)cc3)c3ccccc3n2)cc(OC)c1OC	24.4*	.	-1.4	-2.6	8.3	9.7	7.5	-0.2
CCn1c(=O)cc(N2CCOCC2)[nH]c1=O	-1.4	-13.5	-1.1	1.2	-9.6	3.7	.	.
CC(C)(C)NC(=O)C(c1ccccc1)n1c(=O)c(-c2ccccc2)nc2ccccc21 (stereo not given)	-4.7	.	5.7	-13.0	.	.	.	.
O=C(NCc1cccs1)C1CC1	-5.3	-20.6	5.7	-5.2	0.2	7.1	.	.
O=C1c2ccccc2CCC12OC2c1ccncc1 (stereo not given)	-1.1	.	3.3	2.6	-8.6	-6.1	.	.
O=S(=O)(Nc1nc2ccccc2nc1NCc1ccco1)c1ccc(F)cc1	24.7*	.	6.4	7.8	11.8	-2.0	5.4	6.4
CC(C)(C)Cc1c(-c2ccc(Cl)cc2)nc2c(Cl)cc(C(F)(F)F)cn12	0.5	.	-4.4	-0.9	.	.	.	.
CCOC(=O)C1=C(O)/C(=C/c2ccc(-c3ccccc3C(=O)O)o2)SC1=Nc1ccc(C)cc1	26.6*	.	-0.5	4.9	-26.1	4.1	11.7	9.3
Cc1cccnc1C(NC(=O)C1CCN(Cc2ccc(Oc3ccccc3)cc2)CC1)c1ccc(F)cc1 (stereo not given)	2.2	.	1.5	0.6	.	.	.	.
Cc1noc(/C=C/c2ccccn2)c1[N+](=O)[O-]	42.2*	.	-1.6	-1.9	-2.1	-2.6	77.3*	70.2*
CC(=NC1CCCC1)c1c(C)[nH]n(-c2nc3ccccc3s2)c1=O	3.4	2.0	1.4	-3.5	-23.2	10.7	.	.
SMILES	ABHD5-PLIN5 inh	TLR4 MyD88 comp	m5-HT2A agonist	NOD2-RIPK2 inh	CRFR2-BP antag	TLR9-MyD88 inh	ABHD5 PLIN5 conf	HNF4 counter
COc1ccc(C(=O)c2c(C)c3ccccc3n2CC(O)CNC(C)C)cc1 (stereo not given)	26.4*	10.7	5.5	11.8	-50.6	-0.8	5.5	0.1
Cc1cc(OCC(=O)OCC(=O)N2CCCCC2)ccc1Cl	-2.8	.	-5.9	-4.5	10.4	2.2	.	.
Cc1c(-c2cccc(NC(=O)c3ccco3)c2)nc2ncccn12	-2.2	-17.3	9.7	-2.2	2.6	-2.7	.	.
Cc1ccnc(NC(=S)NC(=O)/C=C/c2ccco2)c1	23.5*	5.6	9.5	-6.3	26.7	-12.1	2.4	11.1
CN(C)CCCN(C(=O)c1ccc(S(=O)(=O)N(C)Cc2ccccc2)cc1)c1nc2cc3c(cc2s1)OCO3	23.9*	.	-12.7	13.6	-2.9	3.8	17.4	2.9
CN1CCc2c(sc3nc(NCCO)n(-c4cccc(Cl)c4)c(=O)c23)C1	6.6	.	1.4	-4.4	13.7	-4.1	.	.
N=c1c(C(=O)NCc2ccco2)cc2c(=O)n3ccccc3nc2n1Cc1ccc(Cl)cc1	26.2*	13.4	-2.6	-6.1	-4.6	-23.8	13.7	23.5*
O=C(Nc1nc(-c2ccco2)c(-c2ccco2)s1)C1CCC1	35.7*	-17.6	3.2	-14.0	20.2	-15.0	12.7	46.0*
CC(C)(C)NC(=O)C(c1ccc(C(F)(F)F)cc1)n1c(=O)c(-c2ccco2)nc2ccccc21 (stereo not given)	60.0*	.	0.0	-9.9	.	.	87.3*	37.5*
Cc1ccc(NC(=O)CSc2nnc(-c3ccco3)c(-c3ccco3)n2)cc1	27.1*	-2.2	2.9	-4.0	-4.3	-4.0	93.9*	65.0*
COc1ccc(/C=C\C(=O)CC(O)(c2ccccc2)C(F)(F)F)cc1 (stereo not given)	52.9*	-5.5	-3.5	6.6	2.0	-5.2	78.6*	54.9*
O=C(NCc1ccco1)Nc1ccc2nsnc2c1	38.0*	12.7	2.2	-9.6	5.7	3.3	50.4*	81.7*
